Test results as given in publication PMC5540273 (PLoS ONE, 2017).

Key:
Conditions in all cases: concentration: 1 μM, replicates: in singlicate; n = 1
AAK1 = test system: AAK1
ABL1-nonphosphorylated = test system: ABL1-nonphosphorylated
ABL1-phosphorylated = test system: ABL1-phosphorylated
ABL2 = test system: ABL2
ACVR1B = test system: ACVR1B
ACVR1 = test system: ACVR1
ACVR2A = test system: ACVR2A
ACVR2B = test system: ACVR2B
ACVRL1 = test system: ACVRL1
ADCK3 = test system: T1, ADCK3
T1 construct: gene CABC1

ADCK4 = test system: ADCK4
AKT1 = test system: AKT1
AKT2 = test system: AKT2
AKT3 = test system: AKT3
ALK = test system: ALK
AMPK-alpha1 = test system: T2, AMPK-alpha1
T2 construct: gene PRKAA1

AMPK-alpha2 = test system: T3, AMPK-alpha2
T3 construct: gene PRKAA2

ANKK1 = test system: ANKK1
ARK5 = test system: T4, ARK5
T4 construct: gene NUAK1

ASK1 = test system: T5, ASK1
T5 construct: gene MAP3K5
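Also: KINOMEscan kinase panel screen.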

CCn1c(-c2nonc2N)nc2c(-c3ccccc3)ncc(OCCCN)c21.O=C(O)C(F)(F)F.O=C(O)C(F)(F)F [GSK260205]
%Inh (AAK1): 14% | %Inh (ABL1-nonphosphorylated): 0% | %Inh (ABL1-phosphorylated): 9% | %Inh (ABL2): 16% | %Inh (ACVR1B): 61% | %Inh (ACVR1): 38% | %Inh (ACVR2A): 0% | %Inh (ACVR2B): 0% | %Inh (ACVRL1): 0% | %Inh (ADCK3): 46% | %Inh (ADCK4): 26% | %Inh (AKT1): 72% | %Inh (AKT2): 75% | %Inh (AKT3): 74% | %Inh (ALK): 25% | %Inh (AMPK-alpha1): 0% | %Inh (AMPK-alpha2): 0% | %Inh (ANKK1): 0% | %Inh (ARK5): 0% | %Inh (ASK1): 0%

CN(c1ccc(F)c(NC(=O)c2cccc(OC(C)(C)C#N)c2Cl)c1)c1ccc2nc(NC(=O)C3CC3)sc2n1
%Inh (AAK1): 2% | %Inh (ABL1-nonphosphorylated): 99% | %Inh (ABL1-phosphorylated): 92.6% | %Inh (ABL2): 89% | %Inh (ACVR1B): 0% | %Inh (ACVR1): 0% | %Inh (ACVR2A): 0% | %Inh (ACVR2B): 0% | %Inh (ACVRL1): 0% | %Inh (ADCK3): 0% | %Inh (ADCK4): 0% | %Inh (AKT1): 2% | %Inh (AKT2): 4% | %Inh (AKT3): 0% | %Inh (ALK): 46% | %Inh (AMPK-alpha1): 0% | %Inh (AMPK-alpha2): 0% | %Inh (ANKK1): 0% | %Inh (ARK5): 0% | %Inh (ASK1): 0%

Cl.Cl.NC(CNC(=O)c1cc(Br)c(-c2ccnc3[nH]ccc23)s1)c1ccccc1 (centres unmarked) [GSK1322949]
%Inh (AAK1): 82% | %Inh (ABL1-nonphosphorylated): 21% | %Inh (ABL1-phosphorylated): 10% | %Inh (ABL2): 25% | %Inh (ACVR1B): 0% | %Inh (ACVR1): 38% | %Inh (ACVR2A): 0% | %Inh (ACVR2B): 10% | %Inh (ACVRL1): 0% | %Inh (ADCK3): 40% | %Inh (ADCK4): 76% | %Inh (AKT1): 66% | %Inh (AKT2): 15% | %Inh (AKT3): 88% | %Inh (ALK): 59% | %Inh (AMPK-alpha1): 73% | %Inh (AMPK-alpha2): 46% | %Inh (ANKK1): 38% | %Inh (ARK5): 0% | %Inh (ASK1): 0%

COc1ccc(NC(=O)c2ccoc2)cc1-c1ccc(C(=O)NCC2CC2)cc1 [GW810437]
%Inh (AAK1): 0% | %Inh (ABL1-nonphosphorylated): 24% | %Inh (ABL1-phosphorylated): 1% | %Inh (ABL2): 5% | %Inh (ACVR1B): 4% | %Inh (ACVR1): 0% | %Inh (ACVR2A): 0% | %Inh (ACVR2B): 17% | %Inh (ACVRL1): 10% | %Inh (ADCK3): 0% | %Inh (ADCK4): 0% | %Inh (AKT1): 15% | %Inh (AKT2): 0% | %Inh (AKT3): 0% | %Inh (ALK): 0% | %Inh (AMPK-alpha1): 19% | %Inh (AMPK-alpha2): 0% | %Inh (ANKK1): 7% | %Inh (ARK5): 0% | %Inh (ASK1): 30%

COc1cc(Nc2nccc(N3CCC(NS(=O)(=O)c4ccc(NC(C)=O)cc4)CC3)n2)cc(OC)c1OC [GSK1379825]
%Inh (AAK1): 68% | %Inh (ABL1-nonphosphorylated): 0% | %Inh (ABL1-phosphorylated): 2% | %Inh (ABL2): 38% | %Inh (ACVR1B): 34% | %Inh (ACVR1): 66% | %Inh (ACVR2A): 47% | %Inh (ACVR2B): 59% | %Inh (ACVRL1): 0% | %Inh (ADCK3): 80% | %Inh (ADCK4): 96.2% | %Inh (AKT1): 0% | %Inh (AKT2): 15% | %Inh (AKT3): 0% | %Inh (ALK): 32% | %Inh (AMPK-alpha1): 17% | %Inh (AMPK-alpha2): 50% | %Inh (ANKK1): 0% | %Inh (ARK5): 43% | %Inh (ASK1): 0%

CCOc1nccc(-c2c(-c3ccc(F)cc3)ncn2C2CCNCC2)n1 [SB-249175]
%Inh (AAK1): 11% | %Inh (ABL1-nonphosphorylated): 35% | %Inh (ABL1-phosphorylated): 2% | %Inh (ABL2): 0% | %Inh (ACVR1B): 100% | %Inh (ACVR1): 11% | %Inh (ACVR2A): 9% | %Inh (ACVR2B): 0% | %Inh (ACVRL1): 1% | %Inh (ADCK3): 13% | %Inh (ADCK4): 8% | %Inh (AKT1): 0% | %Inh (AKT2): 0% | %Inh (AKT3): 16% | %Inh (ALK): 52% | %Inh (AMPK-alpha1): 1% | %Inh (AMPK-alpha2): 5% | %Inh (ANKK1): 0% | %Inh (ARK5): 7% | %Inh (ASK1): 0%

CC(=O)Nc1cn2nc(Oc3cccc(NC(=O)c4cccc(C(F)(F)F)c4)c3)ccc2n1
%Inh (AAK1): 0% | %Inh (ABL1-nonphosphorylated): 100% | %Inh (ABL1-phosphorylated): 99.9% | %Inh (ABL2): 99.3% | %Inh (ACVR1B): 0% | %Inh (ACVR1): 0% | %Inh (ACVR2A): 0% | %Inh (ACVR2B): 31% | %Inh (ACVRL1): 0% | %Inh (ADCK3): 0% | %Inh (ADCK4): 9% | %Inh (AKT1): 20% | %Inh (AKT2): 0% | %Inh (AKT3): 16% | %Inh (ALK): 9% | %Inh (AMPK-alpha1): 0% | %Inh (AMPK-alpha2): 8% | %Inh (ANKK1): 0% | %Inh (ARK5): 12% | %Inh (ASK1): 0%
